The values that follow come from PubChem BioAssay (NCATS).

Test [1] in a line: AP1 Signaling Pathway (AID 357).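 Note: ME-180 reporter cells stimulated with EGF at its EC50 level; % is set by controls: 0 for no effect and ±100 for the full control effect.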 The note with it: ME-180 AP-1-bla reporter, EGF-induced, beta-lactamase ratio, 5 h; at 7.69 µM (top of the series) unless noted. Summed up: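 Beta-lactamase reporter under AP-1 response element, ME-180 background. Stimulus: EC50 EGF. Compound exposure 5 h, 37 °C. Detection: CCF4, 2.5 h RT, 460/530 nm. Values: AC50 from titration.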
Test [2] deals with Cytochrome P450 1A2 (Homo sapiens) (UniProt P05177). The test is described as follows: p450-cyp1a2 (AID 410; calls by dose curve; note: potency is the fitted concentration of half-maximal effect;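 for activity change, negative = inhibition: -100% = full effect of reference inhibitor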). In outline:
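Luminescent readout of luciferin formed from Luciferin-ME by human CYP1A2; data normalized against complete inhibition by 57 uM furafylline. Enzyme 20nM, substrate 100uM at Km, 100mM KPO4 buffer, 60 min reaction at room temperature.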

Test [3] can be described thus: NFAT Signaling Pathway (AID 444).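 Note: carbachol stimulus at about its EC50 of 1 µM final; % is set by controls: 0 for no effect and ±100 for the full control effect.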 The note with it: Jurkat NFAT-bla M1, carbachol, beta-lactamase ratio, 5 h; at 7.69 µM (top of the series) unless noted. Summed up: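 Jurkat cells carrying an NFAT-driven β-lactamase reporter and co-transfected muscarinic M1 receptor were treated with compound plus carbachol (1 uM final, an EC50 level) for 5 h at 37 °C. CCF4 loading followed for 1 h at RT; 460/530 nm ratio gave %activity.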

Test [4] is described as follows: Stat Signaling Pathway (AID 446).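 Note: ME-180 cervical cancer cells given 40 pM IL-6 alongside compound; SIE-controlled beta-lactamase reporter measured as 460/530 nm FRET emission ratio; % is set by controls: 0 for no effect and ±100 for the full control effect.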 The note with it: ME-180 SIE beta-lactamase reporter, IL-6 stimulated, 5 h; at 7.69 µM (top of the series) unless noted. In outline: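 Reporter line: ME-180 cervical carcinoma, SIE-beta-lactamase. Treatment: compound with 40 pM IL-6, 5 hrs, 37 C, in low-serum OPTI-MEM with 10 mM HEPES pH 7.3. Detection: 460/530 nm fluorescence.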

Test [5] has as its target Glucocorticoid receptor (Homo sapiens) (UniProt P04150). The test is described as follows: GR-GFP Redistribution (AID 450;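 active = compounds whose dose series gives a full or clear partial fitted curve of increased nuclear translocation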; note: potency is the fitted concentration of half-maximal effect). The note with it: U2OS GR-GFP nuclear translocation, laser cytometry, 2 h.
Test [6] shares this target. The test is described as follows: GR-EFC Redistribution (AID 451; calls by dose curve; note: potency is the fitted concentration of half-maximal effect). The note with it: CHO-K1 GR-EFC translocation, beta-gal luminescence, 2 h. Summed up:
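CHO-K1 cells stably expressing nuclear-localized β-gal enzyme acceptor and GR fused C-terminally to the enzyme donor fragment; ligand-driven nuclear translocation restores β-gal by complementation. Compounds titrated up to 46 uM final, 2 h at 37 °C; luminescence read.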

For test [7], the target named is Mitogen-activated protein kinase 10 (Mus musculus) (UniProt Q61831). The test is described as follows: JNK3 AlphaScreen Assay (AID 530).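 Note: kinase came from lysate of stimulated human HepG2 cells; signal reports phosphorylation of biotinylated GST-cJun 1-79 at Ser73 with 10 µM ATP; % is set by controls: 0 for no effect and ±100 for the full control effect.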 In outline:
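Inhibitors reduce antibody binding to phosphorylated biotin-cJun, lowering AlphaScreen luminescence. Lysates from HepG2 cells pre-activated by IL-1beta plus TNF-alpha supplied JNK3; compounds were titrated.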

Test [8] deals with 3',5'-cyclic-AMP phosphodiesterase 4B (Homo sapiens) (UniProt Q07343). The test is described as follows: qHTS Assay for Inhibitors of PDE-IV (AID 607; active = well fitted activation curve with a large enough effect in the main read-out, with a control signal flat, not every such curve was filed as active; note: % of control where 0% means no effect). Summed up:
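Cell-based read-out of cAMP via a modified cyclic nucleotide-gated channel and membrane potential dye (535/590 nm) in HEK293 cells expressing PDE4 endogenously. Compounds tested up to 22.9 uM final; 100 uM RO 20-1724 reference.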
Background: In qHTS, concentration-response curves come from the screen itself.

The target of test [9] is Cytochrome P450 2C9 (Homo sapiens) (UniProt P11712). Put plainly: qHTS Assay for Inhibitors and Substrates of Cytochrome P450 2C9 (AID 883; active = well fitted curve in the direction sought with a large enough effect; an effect the other way counts as inactive or inconclusive; note: nearly all actives have a fitted effect of over 60% in size; note: potency is the fitted concentration of half-maximal effect). Summed up:
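CYP2C9 deoxyluciferin hydroxylation, 37C, 60 min with NADPH regeneration; 10nM enzyme, 100uM Luciferin-H (KM). Glo detection reagent stopped reaction; luminescence normalized to sulphaphenazole (57uM) full inhibition.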

The target of test [10] is Cytochrome P450 2D6 (Homo sapiens) (UniProt P10635). The test is described as follows: qHTS Assay for Inhibitors and Substrates of Cytochrome P450 2D6 (AID 891; active = well fitted curve in the direction sought with a large enough effect; an effect the other way counts as inactive or inconclusive;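 note: luciferin methyl ether substrate demethylated by CYP2D6 with NADPH regeneration; % is set by controls: 0 for no effect and ±100 for the full control effect; nearly all actives have a fitted effect of over 60% in size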). In outline:
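Human CYP2D6 (5 nM) with 30 uM Luciferin-ME EGE (at Km) in 100 mM KPO4, compound preincubated 10 min, then NADPH regeneration system for 60 min at room temperature. Luciferin read by luminescence; normalized to 1.43 uM quinidine.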

The target of test [11] is Cytochrome P450 2C19 (Homo sapiens) (UniProt P33261). The test is described as follows: qHTS Assay for Inhibitors and Substrates of Cytochrome P450 2C19 (AID 899; active = well fitted curve in the direction sought with a large enough effect; an effect the other way counts as inactive or inconclusive; note: % is set by controls: 0 for no effect and ±100 for the full control effect; nearly all actives have a fitted effect of over 60% in size). In outline:
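In 50mM KPO4, the reaction held 5nM enzyme and KM-level (10uM) Luciferin-H EGE; it ran 60 min at 37C after NADPH regeneration and a 10 min compound preincubation. Luminescence values were scaled to 57uM ketoconazole as complete inhibition.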

Test [12] has as its target Guanine nucleotide-binding protein G(i) subunit alpha-1 (Homo sapiens) (UniProt P63096). The test is described as follows: qHTS Assay for Inhibitors of RGS12 GoLoco Motif Activity (Green Fluorophore) (AID 879; active = well fitted curve in the direction sought with a large enough effect; an effect the other way counts as inactive or inconclusive;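 note: 0% = labeled peptide with Gαi1 and full inhibition = labeled peptide alone without protein; negative values mean loss of peptide binding seen as reduced polarization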). In outline:
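Fluorescence polarization assay: 50 nM Gαi1 with 10 nM FITC-labeled RGS12 GoLoco peptide in 10 mM Tris pH 7.5, 150 mM NaCl, 0.1 mM GDP, 0.05% NP40, 10 min at room temperature with compound.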

Test [13] addresses Pyruvate kinase PKM (Homo sapiens) (UniProt P14618). Put plainly: qHTS Assay for Activators of Human Muscle Pyruvate Kinase (AID 954; active = well fitted curve in the direction sought with a large enough effect, not every such curve was filed as active;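 note: 0% = uninhibited enzyme and -100% = no enzyme or full thiadiazolimine inhibition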). In outline:
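Human PKM2 activity is measured as ATP generation, detected by luciferase-coupled luminescence. The enzyme (0.1 nM) acts on 0.5 mM PEP and 0.1 mM ADP for 1 h at ambient temperature; data are normalized to uninhibited and full-inhibition wells.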

In test [14] the target is Alpha-galactosidase A (Homo sapiens) (UniProt P06280). Put plainly: Counterscreen for Glucocerebrosidase Inhibitors: qHTS Assay for Human alpha-Galactosidase at pH 4.5 (AID 992; active = well fitted curve in the direction sought with a large enough effect; an effect the other way counts as inactive or inconclusive; note: 0% is about no effect). In outline:
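Quantitative HTS: compounds tested from 0.7 nM up to 77 uM against 2 nM enzyme with 80 uM 4-MU alpha-D-galactopyranoside. The 20 min room-temperature reaction is stopped with 1M NaOH/1M glycine, pH 10.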

Test [15] concerns the target alpha-glucosidase (Oryza sativa, rice) (UniProt Q653V4). The test is described as follows: Counterscreen for Glucocerebrosidase Inhibitors: qHTS Assay for Rice alpha-Glucosidase at pH 5.0 (AID 997; active = well fitted curve in the direction sought with a large enough effect; an effect the other way counts as inactive or inconclusive;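 note: 0% = full activity with enzyme and -100% = basal without enzyme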). Summed up:
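Rice alpha-glucosidase (4 nM final) with 400 uM 4-methylumbelliferyl-alpha-D-glucopyranoside in citrate buffer pH 5.0, 20 min at room temperature, stopped at pH 10; fluorescence 365/440 nm, compounds 0.7 nM–77 uM, AC50 from Hill fits.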

Values without a mark were called inactive. Inconclusive results are not listed. Active and inactive are the calls of the source. Unless noted, calls come from the whole dose curve; as a rule, active = well fitted curve in either direction with a large enough effect (not every such curve was filed as active); inconclusive = small, poorly fitted or top-dose-only effect, or another doubt; inactive = flat fitted curve, though single readings scatter.

Sequence of Cytochrome P450 1A2 (Homo sapiens) (P05177 whole entry, looked up): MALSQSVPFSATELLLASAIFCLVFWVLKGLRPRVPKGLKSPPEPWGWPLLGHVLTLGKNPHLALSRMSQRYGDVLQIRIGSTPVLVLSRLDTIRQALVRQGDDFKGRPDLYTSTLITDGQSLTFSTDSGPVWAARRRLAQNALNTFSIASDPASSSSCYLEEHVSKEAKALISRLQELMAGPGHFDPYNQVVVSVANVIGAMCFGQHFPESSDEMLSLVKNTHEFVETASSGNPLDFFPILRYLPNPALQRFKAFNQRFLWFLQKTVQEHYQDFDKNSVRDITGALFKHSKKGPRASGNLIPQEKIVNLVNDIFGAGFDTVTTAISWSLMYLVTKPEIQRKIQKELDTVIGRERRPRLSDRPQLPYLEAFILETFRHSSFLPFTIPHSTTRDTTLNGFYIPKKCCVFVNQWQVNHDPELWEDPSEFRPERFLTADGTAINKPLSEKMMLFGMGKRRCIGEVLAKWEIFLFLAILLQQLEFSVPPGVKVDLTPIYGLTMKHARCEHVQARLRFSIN
Sequence of Glucocorticoid receptor (Homo sapiens) (P04150 whole entry, looked up): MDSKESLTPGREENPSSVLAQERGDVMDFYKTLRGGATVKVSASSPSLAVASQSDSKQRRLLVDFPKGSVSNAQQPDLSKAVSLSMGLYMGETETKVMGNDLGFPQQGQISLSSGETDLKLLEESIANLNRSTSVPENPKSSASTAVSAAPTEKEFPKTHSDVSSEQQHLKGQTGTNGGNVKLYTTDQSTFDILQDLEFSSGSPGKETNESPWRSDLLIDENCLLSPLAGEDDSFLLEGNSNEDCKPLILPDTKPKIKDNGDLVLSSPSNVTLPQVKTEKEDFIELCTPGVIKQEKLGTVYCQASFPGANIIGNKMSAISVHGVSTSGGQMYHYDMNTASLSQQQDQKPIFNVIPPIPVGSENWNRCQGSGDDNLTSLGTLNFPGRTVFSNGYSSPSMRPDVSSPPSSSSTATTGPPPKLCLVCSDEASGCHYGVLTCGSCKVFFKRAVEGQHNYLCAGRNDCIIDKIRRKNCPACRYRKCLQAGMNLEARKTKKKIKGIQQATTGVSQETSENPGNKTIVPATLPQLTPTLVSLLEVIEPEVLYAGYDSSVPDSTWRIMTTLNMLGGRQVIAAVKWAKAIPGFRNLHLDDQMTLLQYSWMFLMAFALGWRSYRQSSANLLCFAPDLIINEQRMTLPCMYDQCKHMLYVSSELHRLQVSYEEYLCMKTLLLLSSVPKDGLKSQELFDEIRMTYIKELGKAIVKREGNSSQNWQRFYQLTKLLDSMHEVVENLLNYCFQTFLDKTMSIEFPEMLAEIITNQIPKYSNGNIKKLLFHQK
Sequence of 3',5'-cyclic-AMP phosphodiesterase 4B (Homo sapiens) (Q07343 whole entry, looked up): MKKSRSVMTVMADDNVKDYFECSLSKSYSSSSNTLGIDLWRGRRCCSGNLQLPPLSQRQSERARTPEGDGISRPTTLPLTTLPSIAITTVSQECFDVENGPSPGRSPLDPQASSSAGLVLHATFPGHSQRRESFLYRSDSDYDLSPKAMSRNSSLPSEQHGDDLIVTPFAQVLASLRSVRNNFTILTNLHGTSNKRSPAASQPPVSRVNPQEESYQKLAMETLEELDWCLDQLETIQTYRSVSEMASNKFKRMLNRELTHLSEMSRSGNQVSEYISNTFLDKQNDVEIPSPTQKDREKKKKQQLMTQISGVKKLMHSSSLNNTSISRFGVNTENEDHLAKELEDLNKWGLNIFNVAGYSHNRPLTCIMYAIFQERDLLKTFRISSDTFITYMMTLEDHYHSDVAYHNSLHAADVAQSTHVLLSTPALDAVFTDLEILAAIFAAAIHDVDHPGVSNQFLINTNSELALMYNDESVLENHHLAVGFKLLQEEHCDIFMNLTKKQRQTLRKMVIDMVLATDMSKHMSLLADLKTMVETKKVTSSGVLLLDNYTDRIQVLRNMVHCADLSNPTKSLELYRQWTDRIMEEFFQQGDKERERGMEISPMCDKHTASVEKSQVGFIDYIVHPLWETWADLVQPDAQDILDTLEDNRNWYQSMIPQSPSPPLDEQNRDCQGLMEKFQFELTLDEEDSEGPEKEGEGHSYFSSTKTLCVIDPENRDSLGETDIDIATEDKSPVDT
Sequence of Cytochrome P450 2C9 (Homo sapiens) (P11712 whole entry, looked up): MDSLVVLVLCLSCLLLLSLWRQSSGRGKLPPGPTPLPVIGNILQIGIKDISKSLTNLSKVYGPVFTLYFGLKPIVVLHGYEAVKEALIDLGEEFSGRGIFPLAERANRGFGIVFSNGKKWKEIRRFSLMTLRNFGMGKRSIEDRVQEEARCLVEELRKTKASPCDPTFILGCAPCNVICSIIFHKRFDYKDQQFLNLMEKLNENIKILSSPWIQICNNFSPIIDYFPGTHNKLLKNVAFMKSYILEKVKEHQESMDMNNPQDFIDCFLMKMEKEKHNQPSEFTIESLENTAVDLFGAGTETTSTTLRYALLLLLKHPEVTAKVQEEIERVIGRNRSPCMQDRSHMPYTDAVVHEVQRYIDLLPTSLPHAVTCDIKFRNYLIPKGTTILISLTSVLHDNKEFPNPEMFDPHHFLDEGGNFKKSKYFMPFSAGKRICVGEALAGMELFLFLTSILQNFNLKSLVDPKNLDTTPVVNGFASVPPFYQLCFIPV
Sequence of Guanine nucleotide-binding protein G(i) subunit alpha-1 (Homo sapiens) (P63096 whole entry, looked up): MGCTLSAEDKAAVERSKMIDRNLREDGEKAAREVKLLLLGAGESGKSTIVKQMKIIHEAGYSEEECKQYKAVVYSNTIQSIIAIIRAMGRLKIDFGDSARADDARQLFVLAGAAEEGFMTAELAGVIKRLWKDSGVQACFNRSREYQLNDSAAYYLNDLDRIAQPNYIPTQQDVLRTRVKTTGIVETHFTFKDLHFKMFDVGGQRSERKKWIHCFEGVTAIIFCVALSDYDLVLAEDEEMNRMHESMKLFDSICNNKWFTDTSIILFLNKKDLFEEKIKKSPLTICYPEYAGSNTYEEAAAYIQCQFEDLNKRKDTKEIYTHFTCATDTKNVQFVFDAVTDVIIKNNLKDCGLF
Sequence of Alpha-galactosidase A (Homo sapiens) (P06280 whole entry, looked up): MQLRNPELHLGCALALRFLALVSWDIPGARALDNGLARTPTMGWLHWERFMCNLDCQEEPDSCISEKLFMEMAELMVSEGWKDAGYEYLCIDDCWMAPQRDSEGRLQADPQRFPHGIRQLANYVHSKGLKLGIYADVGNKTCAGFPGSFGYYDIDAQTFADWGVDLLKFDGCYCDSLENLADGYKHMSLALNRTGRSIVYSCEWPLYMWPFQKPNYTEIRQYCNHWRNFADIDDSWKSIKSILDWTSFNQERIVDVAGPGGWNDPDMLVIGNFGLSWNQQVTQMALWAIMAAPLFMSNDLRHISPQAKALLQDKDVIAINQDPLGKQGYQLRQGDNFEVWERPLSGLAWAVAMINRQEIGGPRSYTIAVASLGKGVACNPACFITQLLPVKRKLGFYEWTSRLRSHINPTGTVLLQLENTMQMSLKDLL
Sequence of Cytochrome P450 2C19 (Homo sapiens) (P33261 whole entry, looked up): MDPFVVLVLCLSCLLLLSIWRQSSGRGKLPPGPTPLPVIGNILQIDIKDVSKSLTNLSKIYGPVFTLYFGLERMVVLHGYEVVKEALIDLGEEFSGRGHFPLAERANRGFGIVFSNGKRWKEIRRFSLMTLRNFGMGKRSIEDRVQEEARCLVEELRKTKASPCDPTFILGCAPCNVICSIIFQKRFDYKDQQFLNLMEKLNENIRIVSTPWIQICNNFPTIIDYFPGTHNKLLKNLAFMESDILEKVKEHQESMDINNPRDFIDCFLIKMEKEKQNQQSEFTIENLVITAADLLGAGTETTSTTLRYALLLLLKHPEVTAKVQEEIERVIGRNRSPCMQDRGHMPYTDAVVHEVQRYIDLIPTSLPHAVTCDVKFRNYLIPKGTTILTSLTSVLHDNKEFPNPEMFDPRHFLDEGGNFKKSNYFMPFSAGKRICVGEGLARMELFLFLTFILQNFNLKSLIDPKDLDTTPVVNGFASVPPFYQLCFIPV
Sequence of Cytochrome P450 2D6 (Homo sapiens) (P10635 whole entry, looked up): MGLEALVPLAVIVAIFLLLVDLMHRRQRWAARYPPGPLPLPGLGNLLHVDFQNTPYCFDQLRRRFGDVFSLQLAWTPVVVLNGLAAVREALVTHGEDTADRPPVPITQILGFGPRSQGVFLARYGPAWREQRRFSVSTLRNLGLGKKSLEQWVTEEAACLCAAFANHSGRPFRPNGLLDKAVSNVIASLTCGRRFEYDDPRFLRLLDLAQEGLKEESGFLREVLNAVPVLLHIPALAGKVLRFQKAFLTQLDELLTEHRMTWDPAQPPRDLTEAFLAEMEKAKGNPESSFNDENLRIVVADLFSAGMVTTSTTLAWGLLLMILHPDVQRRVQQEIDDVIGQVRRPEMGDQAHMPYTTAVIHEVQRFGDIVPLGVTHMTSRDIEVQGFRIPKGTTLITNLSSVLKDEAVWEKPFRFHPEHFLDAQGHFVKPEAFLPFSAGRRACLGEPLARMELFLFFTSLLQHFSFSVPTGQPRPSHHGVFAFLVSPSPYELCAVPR
Sequence of Pyruvate kinase PKM (Homo sapiens) (P14618 whole entry, looked up): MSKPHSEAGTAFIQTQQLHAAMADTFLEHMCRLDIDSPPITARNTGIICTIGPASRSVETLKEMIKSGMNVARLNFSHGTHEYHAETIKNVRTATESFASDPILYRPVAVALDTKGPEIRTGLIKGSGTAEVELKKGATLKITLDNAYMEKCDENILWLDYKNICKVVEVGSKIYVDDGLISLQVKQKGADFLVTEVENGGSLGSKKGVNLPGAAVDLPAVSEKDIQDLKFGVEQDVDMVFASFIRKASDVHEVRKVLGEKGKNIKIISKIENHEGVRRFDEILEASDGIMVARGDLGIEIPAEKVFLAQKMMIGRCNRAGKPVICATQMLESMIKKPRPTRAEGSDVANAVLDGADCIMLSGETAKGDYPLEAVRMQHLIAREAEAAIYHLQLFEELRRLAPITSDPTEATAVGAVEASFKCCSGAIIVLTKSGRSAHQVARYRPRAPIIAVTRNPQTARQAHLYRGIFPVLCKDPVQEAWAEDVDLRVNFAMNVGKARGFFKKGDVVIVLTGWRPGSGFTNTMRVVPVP

With `N[C@@H](C(=O)O)[C@@H]1C[C@H]1C(=O)O`, the activity change, negative = inhibition in [1] is -6.47% [at 38 µM]; in [3], 4.34% [at 38 µM]. Besides, the Potency result in test [2], in [7], in test [8], in [9], in test [10] and in [11] was “inactive” in each case. Moreover, the activity, negative = inhibition in test [4] was 16.9% [at 38 µM]. For the same compound, the Potency in test [5] and in test [6] was greater than 46 µM in each case.

With `COc1cc([C@@H](O)CO)ccc1OS(=O)(=O)O`, the activity change, negative = inhibition is 6.76% [at 38 µM] in [1] and 4.87% [at 38 µM] in test [3]. Also, the Potency entry in test [2], in [7], in [8] and in test [15] was “inactive” in each case. Moreover, the activity, negative = inhibition in test [4] is 7.18% [at 38 µM]. The Potency in [5] and in test [6] was greater than 46 µM in each case. Besides, the call in test [12], in test [13] and in test [14] was inactive.

As to `O=[N+]([O-])c1ccc2c(c1)S(=O)c1ccccc1-2` (stereo not given), the activity change, negative = inhibition in test [1] is 11.5%; in test [3], 10.5%. Besides, the Potency in [2] is 0.2 µM (active); in test [5], greater than 46 µM; in test [6], greater than 9.22 µM. Besides, the activity, negative = inhibition in test [4] is -13.7%. Moreover, the Potency result in [7] and in test [8] was “inactive” throughout.

As to `CC1=C(\C=C/C(C)=C/C=C\C(C)=C\C(=O)Nc2ccc(O)cc2)C(C)(C)CCC1`, the values for the activity change, negative = inhibition in test [1] and in [3] were -16.4% [at 38 µM] and -17.1% [at 38 µM], respectively. Besides, the Potency entry in test [2], in test [7], in test [8] and in test [10] was “inactive” each time. Further, the activity, negative = inhibition in test [4] is -11.2% [at 38 µM]. Besides, the Potency in test [5] and in test [6] was greater than 46 µM each time.

Turning to `CN1CCc2c(cc(O)c(O)c2Cl)[C@H](c2cccc(Cl)c2)C1`, the figures for the activity change, negative = inhibition in test [1] and in test [3] were 26% [at 38 µM] and -25.3% [at 38 µM], respectively. Moreover, the Potency entry in test [2], in test [7], in test [8] and in [15] was “inactive” throughout. The activity, negative = inhibition in [4] was -20% [at 38 µM]. Also, the Potency in test [5] and in [6] was greater than 46 µM each time. Moreover, the compound was classed as inactive in test [12], in [13] and in [14].

In the case of `CC[N+](C)(CC)CCN1C(=O)c2ccccc2S1(=O)=O`, the activity change, negative = inhibition is 7.73% in test [1] and 6.78% in [3]. Moreover, the Potency entry in [2], in test [7], in [8] and in test [11] was “inactive” throughout. For the same compound, in [4], the activity, negative = inhibition was -3.07%. In addition, the figures for the Potency in test [5] and in test [6] were greater than 46 µM and greater than 9.22 µM, respectively.

For `CC(C)N(Cc1ccccc1)S(=O)(=O)c1n[nH]c(C(C)(C)C)n1`, the activity change, negative = inhibition in test [1] was -0.248%; in test [3], 4.29%. Besides, the Potency result in test [2], in test [7] and in test [8] was “inactive” throughout. Moreover, the activity, negative = inhibition in test [4] is -2.12%. Besides, the Potency in [5] is greater than 46 µM; in test [6], greater than 9.22 µM; in test [9], 3.98 µM (active).
